Experiment [1] deals with 5'-AMP-activated protein kinase catalytic subunit alpha-2 (Homo sapiens) (UniProt P54646). Conditions: at 1 µM.
Experiment [2] has as its target T1, NUAK family SNF1-like kinase 1 (Homo sapiens) (UniProt O60285).
T1 sequence (whole entry): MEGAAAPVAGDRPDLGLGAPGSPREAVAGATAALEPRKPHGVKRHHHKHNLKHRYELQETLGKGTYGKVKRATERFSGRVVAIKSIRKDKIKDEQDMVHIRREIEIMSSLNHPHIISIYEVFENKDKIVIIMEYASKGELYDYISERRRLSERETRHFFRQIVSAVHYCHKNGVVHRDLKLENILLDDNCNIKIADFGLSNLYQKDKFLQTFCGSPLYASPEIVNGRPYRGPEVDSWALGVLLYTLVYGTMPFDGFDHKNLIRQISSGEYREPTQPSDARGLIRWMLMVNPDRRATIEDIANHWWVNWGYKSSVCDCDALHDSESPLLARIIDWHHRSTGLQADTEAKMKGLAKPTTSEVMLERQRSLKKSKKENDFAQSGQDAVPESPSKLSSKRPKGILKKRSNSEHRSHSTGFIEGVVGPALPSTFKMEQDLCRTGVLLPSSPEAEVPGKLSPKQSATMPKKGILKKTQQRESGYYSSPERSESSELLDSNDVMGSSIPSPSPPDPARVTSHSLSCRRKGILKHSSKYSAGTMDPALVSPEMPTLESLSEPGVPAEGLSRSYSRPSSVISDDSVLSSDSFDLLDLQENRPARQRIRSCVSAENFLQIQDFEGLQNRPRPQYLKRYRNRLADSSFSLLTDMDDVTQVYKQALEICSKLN
The conditions noted are these: at 0.1 µM.

Experiment [3] has as its target T1, NUAK family SNF1-like kinase 1 (Homo sapiens). Conditions: at 1 µM.
For experiment [4], the target named is T2, Serine/threonine-protein kinase BRSK1 (Homo sapiens) (UniProt Q8TDC3).
T2 sequence (whole entry): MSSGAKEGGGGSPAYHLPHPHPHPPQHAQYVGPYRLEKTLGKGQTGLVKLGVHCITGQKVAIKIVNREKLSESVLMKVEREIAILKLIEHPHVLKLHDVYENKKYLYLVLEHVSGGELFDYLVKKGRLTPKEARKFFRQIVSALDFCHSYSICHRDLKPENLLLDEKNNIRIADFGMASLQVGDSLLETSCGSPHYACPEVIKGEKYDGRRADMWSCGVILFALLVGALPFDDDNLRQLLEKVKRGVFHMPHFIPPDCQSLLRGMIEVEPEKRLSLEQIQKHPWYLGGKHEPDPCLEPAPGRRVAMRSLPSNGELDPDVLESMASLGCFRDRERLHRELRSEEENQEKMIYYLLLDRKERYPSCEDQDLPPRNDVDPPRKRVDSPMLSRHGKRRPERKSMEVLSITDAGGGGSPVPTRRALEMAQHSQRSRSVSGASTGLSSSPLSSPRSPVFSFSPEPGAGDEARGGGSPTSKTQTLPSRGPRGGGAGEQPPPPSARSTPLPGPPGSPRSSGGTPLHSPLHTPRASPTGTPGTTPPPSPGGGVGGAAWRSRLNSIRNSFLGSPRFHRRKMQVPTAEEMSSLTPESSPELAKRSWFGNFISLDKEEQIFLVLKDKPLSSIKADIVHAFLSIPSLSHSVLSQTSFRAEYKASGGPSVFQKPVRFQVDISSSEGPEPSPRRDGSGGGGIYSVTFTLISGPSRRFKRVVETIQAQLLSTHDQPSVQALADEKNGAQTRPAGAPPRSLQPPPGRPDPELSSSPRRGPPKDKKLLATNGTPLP
The conditions noted are these: at 0.1 µM.

Experiment [5] addresses T2, Serine/threonine-protein kinase BRSK1 (Homo sapiens). Conditions: at 1 µM.
Experiment [6] deals with T3, Serine/threonine-protein kinase BRSK2 (Homo sapiens) (UniProt Q8IWQ3).
T3 sequence (whole entry): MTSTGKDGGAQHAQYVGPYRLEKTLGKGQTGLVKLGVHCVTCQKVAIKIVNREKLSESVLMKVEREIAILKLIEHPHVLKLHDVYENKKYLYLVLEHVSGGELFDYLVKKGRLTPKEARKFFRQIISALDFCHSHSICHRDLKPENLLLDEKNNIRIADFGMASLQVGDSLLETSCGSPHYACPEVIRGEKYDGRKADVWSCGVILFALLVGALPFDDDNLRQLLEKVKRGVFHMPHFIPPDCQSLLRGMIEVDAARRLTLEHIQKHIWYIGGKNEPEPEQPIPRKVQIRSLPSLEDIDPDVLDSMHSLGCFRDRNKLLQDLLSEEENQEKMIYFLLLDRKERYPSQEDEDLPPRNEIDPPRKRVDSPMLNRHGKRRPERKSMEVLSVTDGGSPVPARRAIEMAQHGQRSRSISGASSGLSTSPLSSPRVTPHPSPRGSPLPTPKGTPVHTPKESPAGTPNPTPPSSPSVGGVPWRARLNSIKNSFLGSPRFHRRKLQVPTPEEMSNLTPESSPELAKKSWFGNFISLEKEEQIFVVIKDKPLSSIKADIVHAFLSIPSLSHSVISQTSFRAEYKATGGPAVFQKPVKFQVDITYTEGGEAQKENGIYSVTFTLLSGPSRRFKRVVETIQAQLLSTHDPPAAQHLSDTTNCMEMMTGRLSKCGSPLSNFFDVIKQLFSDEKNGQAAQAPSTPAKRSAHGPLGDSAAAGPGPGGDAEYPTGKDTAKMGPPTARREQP
The conditions noted are these: at 0.1 µM.

Experiment [7] concerns the target T3, Serine/threonine-protein kinase BRSK2 (Homo sapiens). Conditions: at 1 µM.
Experiment [8] deals with Calcium/calmodulin-dependent protein kinase type 1D (Homo sapiens) (UniProt Q8IU85). Conditions: at 0.1 µM.
Sequence of Calcium/calmodulin-dependent protein kinase type 1D (Homo sapiens) (Q8IU85 whole entry, looked up): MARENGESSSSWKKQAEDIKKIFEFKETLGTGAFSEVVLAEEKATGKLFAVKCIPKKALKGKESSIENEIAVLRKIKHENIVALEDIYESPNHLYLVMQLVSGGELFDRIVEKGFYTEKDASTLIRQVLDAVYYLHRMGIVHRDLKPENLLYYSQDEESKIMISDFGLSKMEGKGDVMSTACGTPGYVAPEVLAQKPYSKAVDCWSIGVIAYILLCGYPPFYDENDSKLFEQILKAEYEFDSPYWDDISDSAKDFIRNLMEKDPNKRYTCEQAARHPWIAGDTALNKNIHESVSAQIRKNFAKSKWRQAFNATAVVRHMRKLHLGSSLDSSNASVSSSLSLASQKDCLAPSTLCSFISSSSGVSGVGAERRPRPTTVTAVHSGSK
Experiment [9] has the same target. The conditions noted are these: at 1 µM.
Experiment [10] deals with Calcium/calmodulin-dependent protein kinase type II subunit alpha (Homo sapiens) (UniProt Q9UQM7). Conditions: at 0.1 µM.
Sequence of Calcium/calmodulin-dependent protein kinase type II subunit alpha (Homo sapiens) (Q9UQM7 whole entry): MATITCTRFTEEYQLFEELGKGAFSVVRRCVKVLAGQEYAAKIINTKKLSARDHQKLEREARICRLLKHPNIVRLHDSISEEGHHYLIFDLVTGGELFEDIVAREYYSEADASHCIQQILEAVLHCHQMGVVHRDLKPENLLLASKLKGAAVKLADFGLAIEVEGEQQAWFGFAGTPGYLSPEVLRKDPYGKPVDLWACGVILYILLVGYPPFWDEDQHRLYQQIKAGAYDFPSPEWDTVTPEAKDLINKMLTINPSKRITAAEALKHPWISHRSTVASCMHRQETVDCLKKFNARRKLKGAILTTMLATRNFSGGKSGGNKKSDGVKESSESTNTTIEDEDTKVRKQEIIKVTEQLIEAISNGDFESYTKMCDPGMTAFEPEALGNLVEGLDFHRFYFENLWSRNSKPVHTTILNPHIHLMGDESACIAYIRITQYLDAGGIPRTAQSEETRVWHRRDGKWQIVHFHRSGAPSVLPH
For experiment [11] the target is unchanged. Conditions: at 1 µM.
For experiment [12], the target named is Calcium/calmodulin-dependent protein kinase type II subunit delta (Homo sapiens) (UniProt Q13557). Conditions: at 0.1 µM.
Sequence of Calcium/calmodulin-dependent protein kinase type II subunit delta (Homo sapiens) (Q13557 whole entry): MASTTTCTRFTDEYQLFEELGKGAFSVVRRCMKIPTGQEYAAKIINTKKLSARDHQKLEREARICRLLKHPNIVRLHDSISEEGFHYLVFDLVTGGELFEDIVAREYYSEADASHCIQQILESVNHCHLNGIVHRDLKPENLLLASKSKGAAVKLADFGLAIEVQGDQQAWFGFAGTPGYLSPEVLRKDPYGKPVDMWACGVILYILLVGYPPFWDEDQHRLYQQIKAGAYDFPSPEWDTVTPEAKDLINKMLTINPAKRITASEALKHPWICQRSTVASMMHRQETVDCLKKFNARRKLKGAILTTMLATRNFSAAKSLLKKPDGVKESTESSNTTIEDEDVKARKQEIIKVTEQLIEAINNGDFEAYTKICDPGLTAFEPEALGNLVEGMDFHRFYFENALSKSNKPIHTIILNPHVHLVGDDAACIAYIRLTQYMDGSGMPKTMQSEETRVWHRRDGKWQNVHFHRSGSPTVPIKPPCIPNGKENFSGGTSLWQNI
Experiment [13] shares this target. The conditions noted are these: at 1 µM.
In experiment [14] the target is T4, Calcium/calmodulin-dependent protein kinase type IV (Homo sapiens) (UniProt Q16566).
T4 sequence (whole entry): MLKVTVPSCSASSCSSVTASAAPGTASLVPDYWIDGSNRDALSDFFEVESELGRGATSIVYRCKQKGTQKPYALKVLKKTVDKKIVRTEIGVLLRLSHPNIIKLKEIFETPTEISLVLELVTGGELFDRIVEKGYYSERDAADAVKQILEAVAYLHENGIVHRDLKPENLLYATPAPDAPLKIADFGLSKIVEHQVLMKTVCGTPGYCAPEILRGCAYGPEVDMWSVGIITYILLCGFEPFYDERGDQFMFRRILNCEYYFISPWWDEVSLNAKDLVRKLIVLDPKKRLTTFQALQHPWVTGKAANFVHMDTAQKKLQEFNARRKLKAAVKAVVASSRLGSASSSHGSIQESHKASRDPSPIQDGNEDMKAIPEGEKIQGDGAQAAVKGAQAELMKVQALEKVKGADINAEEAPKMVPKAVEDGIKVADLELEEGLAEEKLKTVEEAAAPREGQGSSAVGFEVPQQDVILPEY
The conditions noted are these: at 0.1 µM.

In experiment [15] the target is T4, Calcium/calmodulin-dependent protein kinase type IV (Homo sapiens). Conditions: at 1 µM.
Experiment [16] deals with T5, Serine/threonine-protein kinase Chk1 (Homo sapiens) (UniProt O14757).
T5 sequence (whole entry): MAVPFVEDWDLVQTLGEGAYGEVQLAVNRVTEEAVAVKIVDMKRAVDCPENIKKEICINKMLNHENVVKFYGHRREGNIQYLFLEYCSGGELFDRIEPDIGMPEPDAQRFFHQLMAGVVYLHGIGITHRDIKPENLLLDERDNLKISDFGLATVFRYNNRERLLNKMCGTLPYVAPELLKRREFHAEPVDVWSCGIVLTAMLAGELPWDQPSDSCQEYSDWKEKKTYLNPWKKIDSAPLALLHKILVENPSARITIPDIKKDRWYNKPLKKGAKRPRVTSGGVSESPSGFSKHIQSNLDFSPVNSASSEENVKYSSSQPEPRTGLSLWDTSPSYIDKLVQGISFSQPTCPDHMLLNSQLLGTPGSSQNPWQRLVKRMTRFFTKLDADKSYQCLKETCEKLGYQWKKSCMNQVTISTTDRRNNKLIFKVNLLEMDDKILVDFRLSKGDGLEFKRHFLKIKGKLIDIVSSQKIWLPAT
Conditions: at 0.1 µM.

Experiment [17] deals with T5, Serine/threonine-protein kinase Chk1 (Homo sapiens). The conditions noted are these: at 1 µM.
Experiment [18] concerns the target Serine/threonine-protein kinase Chk2 (Homo sapiens) (UniProt O96017). Conditions: at 0.1 µM.
For experiment [19] the target is unchanged. The conditions noted are these: at 1 µM.
Experiment [20] addresses Death-associated protein kinase 1 (Homo sapiens) (UniProt P53355). The conditions noted are these: at 0.1 µM.

Sequence of Serine/threonine-protein kinase Chk2 (Homo sapiens) (O96017 whole entry): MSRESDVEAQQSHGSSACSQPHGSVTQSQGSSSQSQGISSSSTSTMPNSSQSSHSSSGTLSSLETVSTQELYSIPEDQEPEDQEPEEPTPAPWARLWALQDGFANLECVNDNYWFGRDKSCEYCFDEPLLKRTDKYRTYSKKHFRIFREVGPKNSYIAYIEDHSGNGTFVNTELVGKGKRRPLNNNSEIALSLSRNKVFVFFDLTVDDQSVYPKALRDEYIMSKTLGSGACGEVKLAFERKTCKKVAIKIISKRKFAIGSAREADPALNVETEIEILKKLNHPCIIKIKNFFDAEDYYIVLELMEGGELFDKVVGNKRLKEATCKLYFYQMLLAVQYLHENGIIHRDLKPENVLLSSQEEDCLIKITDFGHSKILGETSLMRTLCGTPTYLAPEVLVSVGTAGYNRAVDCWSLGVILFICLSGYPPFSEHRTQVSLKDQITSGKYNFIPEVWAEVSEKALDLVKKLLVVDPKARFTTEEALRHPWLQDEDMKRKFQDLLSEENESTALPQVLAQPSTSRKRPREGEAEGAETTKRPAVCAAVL
Sequence of 5'-AMP-activated protein kinase catalytic subunit alpha-2 (Homo sapiens) (P54646 whole entry, looked up): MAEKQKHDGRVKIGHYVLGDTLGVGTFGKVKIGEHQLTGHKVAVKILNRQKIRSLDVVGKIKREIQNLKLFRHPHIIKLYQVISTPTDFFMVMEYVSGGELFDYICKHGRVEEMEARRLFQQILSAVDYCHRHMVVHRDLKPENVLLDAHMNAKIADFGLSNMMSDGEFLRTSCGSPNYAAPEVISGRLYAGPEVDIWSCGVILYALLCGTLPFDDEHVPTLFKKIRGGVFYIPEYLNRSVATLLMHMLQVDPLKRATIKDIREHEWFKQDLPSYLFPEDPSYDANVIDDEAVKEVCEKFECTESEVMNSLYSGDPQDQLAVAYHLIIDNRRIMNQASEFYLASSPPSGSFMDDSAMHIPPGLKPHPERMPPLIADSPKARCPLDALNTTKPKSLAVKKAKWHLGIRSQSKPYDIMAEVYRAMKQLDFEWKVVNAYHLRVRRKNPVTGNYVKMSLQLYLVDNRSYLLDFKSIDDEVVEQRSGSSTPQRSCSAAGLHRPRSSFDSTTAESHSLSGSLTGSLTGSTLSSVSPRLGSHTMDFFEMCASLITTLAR
Sequence of Death-associated protein kinase 1 (Homo sapiens) (P53355 whole entry, looked up): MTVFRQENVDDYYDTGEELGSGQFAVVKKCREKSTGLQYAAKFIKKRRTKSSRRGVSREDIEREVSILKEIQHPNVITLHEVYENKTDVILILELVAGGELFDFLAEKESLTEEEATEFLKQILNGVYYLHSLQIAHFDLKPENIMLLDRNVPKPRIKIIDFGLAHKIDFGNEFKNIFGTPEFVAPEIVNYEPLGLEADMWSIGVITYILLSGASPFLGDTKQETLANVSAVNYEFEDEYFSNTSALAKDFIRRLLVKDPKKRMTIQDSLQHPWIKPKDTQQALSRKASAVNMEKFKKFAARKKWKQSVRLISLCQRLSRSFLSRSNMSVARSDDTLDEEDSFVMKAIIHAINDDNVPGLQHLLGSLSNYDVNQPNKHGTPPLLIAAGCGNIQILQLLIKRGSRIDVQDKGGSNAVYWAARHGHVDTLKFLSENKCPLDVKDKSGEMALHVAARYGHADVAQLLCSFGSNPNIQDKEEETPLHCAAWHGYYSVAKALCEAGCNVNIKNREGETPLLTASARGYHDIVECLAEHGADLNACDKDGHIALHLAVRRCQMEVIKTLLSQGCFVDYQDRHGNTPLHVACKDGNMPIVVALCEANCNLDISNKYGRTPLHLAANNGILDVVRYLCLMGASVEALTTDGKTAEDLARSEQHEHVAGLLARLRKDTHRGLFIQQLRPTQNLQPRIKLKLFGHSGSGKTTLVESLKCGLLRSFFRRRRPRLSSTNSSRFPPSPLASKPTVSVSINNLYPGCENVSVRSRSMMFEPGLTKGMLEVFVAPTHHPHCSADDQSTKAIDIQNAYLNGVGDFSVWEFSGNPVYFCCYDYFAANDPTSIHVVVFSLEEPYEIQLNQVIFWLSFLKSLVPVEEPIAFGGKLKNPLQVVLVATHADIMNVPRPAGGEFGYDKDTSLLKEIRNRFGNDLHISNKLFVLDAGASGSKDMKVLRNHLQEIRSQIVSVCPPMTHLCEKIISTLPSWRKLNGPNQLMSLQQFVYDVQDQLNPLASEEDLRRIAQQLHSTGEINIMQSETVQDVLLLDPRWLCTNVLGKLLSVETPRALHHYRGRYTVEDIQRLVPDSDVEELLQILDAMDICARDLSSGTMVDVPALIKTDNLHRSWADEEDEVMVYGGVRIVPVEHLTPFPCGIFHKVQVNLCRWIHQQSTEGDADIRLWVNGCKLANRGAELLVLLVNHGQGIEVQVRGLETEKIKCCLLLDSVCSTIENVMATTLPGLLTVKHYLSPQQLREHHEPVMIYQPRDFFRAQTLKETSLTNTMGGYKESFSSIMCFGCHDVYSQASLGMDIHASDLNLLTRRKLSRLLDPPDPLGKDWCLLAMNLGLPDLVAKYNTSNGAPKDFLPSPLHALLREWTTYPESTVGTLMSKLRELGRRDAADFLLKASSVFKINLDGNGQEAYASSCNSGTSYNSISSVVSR

`Fc1cccc(COc2ccc(Nc3ncnc4sc(-c5ccco5)cc34)cc2Cl)c1`: the inhibition in experiment [1] amounted to 5.24%; in experiment [2] it was 1.97%; in experiment [3], 6.27%; in experiment [4] it was 0.38%; in [5], 7.21%; in [6] it was 4.09%. In addition, the inhibition was 7.5% in experiment [7]; -0.77% in experiment [8]; -1.08% in experiment [9]; 1.16% in experiment [10]; -2.48% in experiment [11]; 3.02% in [12]. Also, the inhibition in experiment [13] was 1.67%; in [14] it was -1.87%; in [15], -2.46%; in experiment [16] it was 10.1%; in experiment [17], 12.5%; in experiment [18] it was 7.63%. Moreover, the inhibition in experiment [19] came to 8.84%; in experiment [20] it was 13.2%.
For `c1ccc(COc2ccc(Nc3ncnc4ccc(-c5ccco5)cc34)cc2)cc1`, the inhibition in experiment [1] was 3.28%; in experiment [2], -0.16%; in experiment [3], -1.67%; in experiment [4], -0.97%; in experiment [5], 1.48%; in experiment [6], 0.91%. Moreover, the inhibition worked out at 1.54% in experiment [7]; 0.28% in experiment [8]; 11.7% in experiment [9]; 2.01% in experiment [10]; 0.02% in experiment [11]; 0.67% in [12]. Besides, the inhibition in experiment [13] was 0.25%; in [14] it was 1.19%; in experiment [15], 0.04%; in [16], 0.21%; in [17] it was -0.59%; in [18] it was 1.08%. For the same molecule, the inhibition is 4.69% in experiment [19] and 2.45% in experiment [20].
As for `N#Cc1c(NC(=O)CN2CCOCC2)sc2c1CCCC2`, the inhibition in experiment [1] was found to be 2.26%; in experiment [2], 2.61%; in experiment [3] it was 4.86%; in [4] it was 0.57%; in [5] it was 1.52%; in experiment [6], 2.72%. Also, the inhibition is 3.03% in experiment [7]; -0.19% in [8]; 0.36% in experiment [9]; 3.08% in experiment [10]; 4.63% in experiment [11]; 3.07% in experiment [12]. The inhibition was 5.65% in experiment [13]; -1.76% in [14]; -1.41% in experiment [15]; 1.74% in experiment [16]; 5.06% in experiment [17]; 1.85% in experiment [18]. Further, the inhibition in experiment [19] is 4.14%; in [20] it was 5.34%.
Turning to `NS(=O)(=O)c1ccc(N/N=C2\C(=O)Nc3ccc4ncccc4c32)cc1`, the inhibition in experiment [1] stood at 62.2%; in experiment [2], 79.8%; in experiment [3], 85.4%; in experiment [4], 46%; in experiment [5], 76%; in experiment [6] it was 60.4%. For the same molecule, the inhibition in experiment [7] stood at 80.7%; in experiment [8], 2.62%; in experiment [9], 9.02%; in experiment [10], 2.95%; in experiment [11] it was 7.93%; in [12], 4.26%. Moreover, the inhibition in experiment [13] amounted to 18.3%; in experiment [14], 1.9%; in experiment [15], 2.53%; in experiment [16], 7.46%; in [17] it was 41.1%; in [18] it was 5%. Also, the figures for the inhibition in experiment [19] and in experiment [20] were 26.3% and 10.9%, respectively.
